Results filed as inconclusive are left out. Where a call stands in place of a potency, no number is given. Active and inactive are the calls of the source. Unless noted, calls follow the shape of the dose curve; as a rule, active = well fitted curve in the direction sought with a large enough effect; inconclusive = small, poorly fitted or top-dose-only effect, or another doubt; inactive = no such curve, though single readings can be large; an effect the other way counts as inactive or inconclusive.
Columns and labels:
[1] = molecular target: Calcium and integrin-binding protein 1 (Homo sapiens) (UniProt Q99828); experiment: Primary qHTS for Identification of Calcium Integrin Binding Protein 1 (CIB1) Competitor (AID 1508620);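 also: GST tagged CIB1 binding a fluorescein labelled alphaIIb integrin peptide tracer; top concentration of the series differs between compounds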
Method in brief: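 Fluorescence polarization competition: GST-tagged CIB1 (1 uM final) preincubated with compound 15 min at room temperature, then FITC-labelled alphaIIb peptide (100 nM final) added. After 15 min at room temperature, polarization read at Ex 480/Em 540.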

[2] = molecular target: Cytochrome P450 2D6 (Homo sapiens) (UniProt P10635); experiment: Cytochrome P450 family 2 subfamily D member 6 (CYP2D6) small molecule antagonists: luciferase biochemical (cell-free) qHTS assay (AID 1645840; active = well fitted curve in the direction sought with a large enough effect in the repeat runs; an effect the other way counts as inactive or inconclusive; also: nearly all actives have a fitted effect of over 55% in size; also: potency is read from the fitted curve at half-maximal effect)
Method in brief: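 P450-Glo luminescent screen: recombinant CYP2D6 enzyme–proluciferin substrate mix preincubated with compound 10 min at room temperature, then NADPH regeneration added for 1 h at room temperature. Detection reagent added for 20 min; luciferin light read as relative luminescence units.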

[3] = Primary qHTS for inhibitors of nuclear receptor binding SET domain protein 2 (NSD2) in an isogenic RCH-ACV NSD2 p.E1099K mutant (9B) (AID 1645876); also: nearly all actives have a fitted effect of over 70% in size; also: potency is read from the fitted curve at half-maximal effect
[4] = molecular target: Cytochrome P450 2C9 (Homo sapiens) (UniProt P11712); experiment: Cytochrome P450 family 2 subfamily C member 9 (CYP2C9) small molecule antagonists: luciferase biochemical (cell-free) qHTS assay (AID 1645842; active = well fitted curve in the direction sought with a large enough effect in the repeat runs; an effect the other way counts as inactive or inconclusive; also: potency is read from the fitted curve at half-maximal effect; nearly all actives have a fitted effect of over 55% in size)
Method in brief: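 Luminescence, after 20 min with luciferin detection reagent, reflected CYP2C9 turnover during a 1 h NADPH-driven reaction at 37C. Enzyme-substrate mix contained 0.4% bovine serum albumin and was preincubated with compound 10 min at room temperature.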

Sequence of Cytochrome P450 2D6 (Homo sapiens) (P10635 whole entry, looked up): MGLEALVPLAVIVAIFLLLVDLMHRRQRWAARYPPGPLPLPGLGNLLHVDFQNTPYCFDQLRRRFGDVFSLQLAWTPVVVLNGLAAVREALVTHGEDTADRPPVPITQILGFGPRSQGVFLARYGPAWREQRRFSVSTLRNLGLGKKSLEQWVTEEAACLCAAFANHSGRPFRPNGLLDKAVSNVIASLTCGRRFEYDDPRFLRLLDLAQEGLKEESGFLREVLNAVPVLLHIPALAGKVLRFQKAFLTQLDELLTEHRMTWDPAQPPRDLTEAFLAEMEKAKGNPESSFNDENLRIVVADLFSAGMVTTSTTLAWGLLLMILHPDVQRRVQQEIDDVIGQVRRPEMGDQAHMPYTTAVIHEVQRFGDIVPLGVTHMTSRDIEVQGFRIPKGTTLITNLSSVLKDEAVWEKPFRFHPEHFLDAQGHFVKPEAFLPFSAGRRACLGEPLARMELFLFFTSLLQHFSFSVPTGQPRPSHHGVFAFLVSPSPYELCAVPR
Sequence of Calcium and integrin-binding protein 1 (Homo sapiens) (Q99828 whole entry, looked up): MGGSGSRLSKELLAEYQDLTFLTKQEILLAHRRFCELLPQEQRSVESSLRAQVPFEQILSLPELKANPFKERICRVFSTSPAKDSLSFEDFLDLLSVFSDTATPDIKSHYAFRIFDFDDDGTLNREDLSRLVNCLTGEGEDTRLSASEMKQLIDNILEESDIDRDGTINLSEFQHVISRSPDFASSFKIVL
Sequence of Cytochrome P450 2C9 (Homo sapiens) (P11712 whole entry, looked up): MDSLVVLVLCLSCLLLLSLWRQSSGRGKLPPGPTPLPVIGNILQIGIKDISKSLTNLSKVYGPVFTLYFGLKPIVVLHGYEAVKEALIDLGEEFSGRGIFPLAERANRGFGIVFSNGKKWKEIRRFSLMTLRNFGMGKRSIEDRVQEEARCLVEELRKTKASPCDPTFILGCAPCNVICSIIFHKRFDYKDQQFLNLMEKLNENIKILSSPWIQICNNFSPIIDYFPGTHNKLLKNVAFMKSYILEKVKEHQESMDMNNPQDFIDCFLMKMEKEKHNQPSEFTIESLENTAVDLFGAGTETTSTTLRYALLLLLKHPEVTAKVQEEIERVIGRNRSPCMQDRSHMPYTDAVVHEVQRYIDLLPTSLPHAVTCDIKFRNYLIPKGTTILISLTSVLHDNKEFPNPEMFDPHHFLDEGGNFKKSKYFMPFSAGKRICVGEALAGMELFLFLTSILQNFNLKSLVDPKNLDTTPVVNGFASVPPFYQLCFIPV

Compound | Potency [1] | Potency [2] | Potency [3] | Potency [4]
Cc1ccccc1NC(=O)Nc1ccc(CC(=O)N(C)[C@@H](CC(C)C)C(=O)NCC[C@H](NC(=O)[C@@H]2CCCN2S(=O)(=O)c2cc(Cl)cc(Cl)c2)C(=O)O)cc1 | inactive | inactive | inactive | 
Cc1ccc(C(=O)N(CCCN)C(c2oc3cc(Cl)ccc3c(=O)c2Cc2ccccc2)C(C)C)cc1 (stereo not given) | inactive | 10.7 µM (active) | inactive | 10.7 µM (active)
Cc1cc(C)c(Nc2ccnc(Nc3ccc(C#N)cc3)n2)c(C)c1 | inactive | 10.7 µM (active) | 4.09 µM (active) | 3.79 µM (active)
COc1ccc(N2CCOCC2)c2sc(NC(=O)N3CCC(C)(O)CC3)nc12 | inactive | 16.9 µM (active) | inactive | 
CC(C)[C@@H]1C(=O)N(S(C)(=O)=O)[C@@H]2CCN(C(=O)/C=C/CN3CCCCC3)[C@H]21 | inactive | inactive | inactive | 
Nc1ccc(-c2cccc3c(=O)cc(N4CCOCC4)oc23)cc1 | inactive | inactive | 1.63 µM (active) | 
